# Bioassay records deposited in PubChem by National Center for Advancing Translational Sciences (NCATS).
# p53ts 32C kill: cytotoxicity in p53ts cells at permissive temperature; H1299-p53A138V at 32C, ATP luminescence viability, 24 h; Potency, µM (doses to about 46.1 µM), for inactives: at the highest dose activity change, negative = cytotoxicity, usual class: cytotoxic; hit rate 0.93% among 130,000;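 also: 0% = DMSO and -100% = full killing by reference compound; nearly all actives have a fitted effect of over 55% in size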
#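 ATP-content luminescence (ATPlite) read-out after 24 h compound exposure at 32C in H1299-p53A138V cells (600/well). Tested up to 46 uM. Normalized to DMSO (0%) and 100 uM tamoxifen (100% killing); Hill-fit AC50.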
# Peg3 imprint: induces erasure of genomic imprints in mouse ES cells. mouse ES Peg3-LacZ reporter, beta-gal luminescence, 40 h. Potency, µM (series often up to 60.7 µM), for inactives: at the highest dose activity change, positive = activation, actives largely listed as activators. hit rate 0.02% among 110,000. AID 1948
#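 Each well holds 300 Peg3LacZ-Neo (maternal) female ES cells incubated 40 h at 37C, 5% CO2. LacZ is measured by BetaGlo luminescence, with AC50 and maximum efficacy derived from dose-response curves.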
# IkB signaling: IkB pathway inhibition in ABC-DLBCL cells. ABC-DLBCL IkBa-CBG/CBR dual luciferase ratio, 4 h; response scale: scaled: untreated 0%, proteasome inhibitor 100%. Potency, µM (top dose mostly 57.1 µM), inactives show at the top dose IkBa stabilization activation. hit rate 0.04% among 110,000; active = well fitted curve in the direction sought with a large enough effect in the signal ratio, not every such curve was filed as active; inconclusive = small, poorly fitted or top-dose-only effect, or a change in a side signal; the % refers to the signal ratio;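 also: the direction sought is a rising ratio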
#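 Curves were fitted separately to fusion (green), unfused (red) and ratio luminescence, then classed by r2, magnitude and activity. Cells: OCI-Ly3, 4 h compound plus doxycycline at 37C; 10 uM MG-132 defined full response.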
# p53ts 39C tox: kills p53ts cells at the nonpermissive temperature. Potency, µM (top dose mostly 46.1 µM), inactives show at the highest dose activity change, negative = cell killing, hits mostly cytotoxic. AID 902. H1299-p53A138V viability at 39C, ATP luminescence, 24 h. hit rate 1.5% among 130,000; also: % is scaled to controls: 0 for no effect and ±100 for the full control effect; nearly all actives have a fitted effect of over 55% in size
# * hit, by the source's call; ? = inconclusive; . = no result given; [ ] = another dose, or the depositor's remark. Most compounds without a hit are left out; they make up all but 1.8% or so of the library. Unless noted, calls follow the shape of the dose curve; as a rule, active = well fitted curve in the direction sought with a large enough effect; inconclusive = small, poorly fitted or top-dose-only effect, or another doubt; inactive = no such curve, though single readings can be large; an effect the other way counts as inactive or inconclusive. Potency is read from the fitted curve at half-maximal effect.
SMILES,p53ts 32C kill,Peg3 imprint,IkB signaling,p53ts 39C tox
O=C(OCC1CO1)C1CCCCC1C(=O)OCC1CO1 (stereo not drawn),3%[1.84 µM],0%,3%,32µM*
CCOc1ccc(-c2nnc(-c3ccco3)o2)cc1OCC,0%,5%,-1%,-11%
OC[C@H]1O[C@@H](n2cnc3c(NCCc4ccccc4)ncnc32)[C@H](O)[C@H]1O,11%,-21%,.,-12%
COc1ccc(NC(=O)c2ccc3c(=O)n4nc(Nc5ccccc5C)sc4nc3c2)cc1Cl,10µM*,25%[10.9 µM],?,7.9µM*
Cc1ccc(CNC(=O)c2sc3nc(-c4ccccc4)cn3c2C)cc1,-3%,-4%[10.9 µM],1%,-22%
COc1ccc(NC(=O)c2cc3c(s2)-c2c(C)cccc2OC3)cc1Cl,-11%,-10%[10.9 µM],-1%,?
COc1cc(O)c(C(=O)/C=C/c2ccc(OC)c(O)c2)c(OC)c1,10µM*,-37%,.,63%
Cc1ccc(CS(=O)(=O)c2ncc(Cl)c(C(=O)Nc3nc4ccc(C)cc4s3)n2)cc1,16µM*,-26%[10.9 µM],?,13µM*
COc1ccc(CCCO[C@@H](Cn2ccnc2)c2ccc(OC)cc2)cc1,?,-16%,?,32µM*
CSc1ccc2c(c1)N(CCC1CCCCN1C)c1ccccc1S2 (stereo not drawn),.,-32%,.,13µM*
CCOC(=O)COc1ccc(C(=O)c2ccccc2)c(O)c1,-2%,-4%,0%,-8%
CN(C)C(=O)c1ccc(-c2nc(Nc3ccccc3)c3ccccc3n2)cc1,?,-10%,-6%[11.4 µM],?
c1ccc(Nc2nc(-c3ccoc3)nc3ccccc23)cc1,12%,4µM*,0%[11.4 µM],0%
Cc1ccc(-n2nc3c(N4CCC(C(=O)NCCc5ccccc5C)CC4)nnc(C)c3c2C)cc1,?,-7%[10.9 µM],?,20µM*
CCOC(=O)C1(Nc2nccs2)Sc2ccccc2NC1=O (stereo not drawn),16%,-19%,1%,-8%
O=C(CSc1nnc2[nH]c(=O)cc(-c3ccccc3)n12)Nc1cc(C(F)(F)F)ccc1Cl,0.63µM*,16%[10.9 µM],?,1.3µM*
Cc1nc2c(ccc3nc(NC(=O)c4ccc5c(c4)OCCO5)sc32)s1,4µM*,-1%,?,3.2µM*
C=CC(=O)OCCOCCOC(=O)C=C,-1%[1.84 µM],-27%,?,32µM*
O=C(NC1CCCC1)c1ccc(CSc2nc3cccnc3n2Cc2ccc(F)cc2)cc1,4%,.,.,.
CC1=C(c2ccc(F)cc2)S(=O)(=O)N=C1N1CCC(C(=O)NCCc2ccccc2)CC1,5%,11%[10.9 µM],2%,-11%
Cc1ccc2c(c1)-c1c(cnn1CC(=O)N1CCN(c3cc(C)ccc3C)CC1)CO2,5%,-9%[10.9 µM],?,-13%
CN=c1scc(-c2cccs2)n1/N=C/c1ccc(O)c(O)c1O,.,.,.,6.3µM*
COc1ccc(Nc2nc3c(S(=O)(=O)c4ccccc4)nnn3c3ccc(Cl)cc23)cc1OC,-4%,-5%[10.9 µM],0%,1%
CC1CCN(c2nn3c(=O)c(C(=O)NCCc4ccc(Cl)cc4)cnc3s2)CC1,-8%,-8%[10.9 µM],-1%,17%
COc1ccc(CC(=O)Nc2cc(-c3nc4cccnc4s3)ccc2C)cc1,?,-17%[10.9 µM],0%,13µM*
SMILES,p53ts 32C kill,Peg3 imprint,IkB signaling,p53ts 39C tox
Cc1ccccc1C(=O)Nc1ccc2c(c1)OCO2,10µM*,.,5%,13µM*
O=C(c1ccccc1)N1CCc2cc(CNS(=O)(=O)c3ccc(Cl)s3)ccc21,-4%,-7%[10.9 µM],0%,-14%
COc1ccc2nc(NC(=O)c3cc(=O)c4ccccc4o3)sc2c1,?,-9%[10.9 µM],?,10µM*
CC(C)(C)c1ccc(C(=O)Nc2nnc3n2CCS3)cc1,?,-20%[10.9 µM],?,13µM*
Cc1cccc(CCNC(=O)c2ccc3c(c2)nc2n3CCCCC2)c1,13µM*,-7%[10.9 µM],?,7.9µM*
CCN(CC)CCNC(=O)c1ccc(Cc2nc3ccccc3[nH]2)cc1,-7%,.,.,-3%
Cc1ccc2nc(-c3ccc4c(c3)OCCO4)cc(C(=O)O)c2c1,16µM*,-28%,?,10µM*
CS(=O)(=O)c1ccc(Sc2nc3ccccc3s2)c([N+](=O)[O-])c1,.,.,.,22µM*
CSc1oc(-c2ccc(F)cc2)nc1S(=O)(=O)c1ccccc1,-1%,-6%,1%,-2%
CC(=O)c1ccc(S(=O)(=O)Nc2cccc(-c3ccc(N4CCCCC4)nn3)c2)cc1,10µM*,-17%[10.9 µM],?,5µM*
O=C(O)[C@@H]1CCCN[C@H]1C(=O)O,-6%,.,-11%,11%
Clc1ccc(OCc2nc(-c3ccccn3)no2)c(Br)c1,13µM*,-81%,6%,13µM*
CCOc1cccc(C2Oc3nc(SC)nnc3-c3ccccc3N2C(C)=O)c1OC (stereo not drawn),5%,-3%[10.9 µM],-2%,-5%
CCCCC(CC)CNC(=O)c1ccc(Cn2c(=O)[nH]c3cc(OC)c(OC)cc3c2=O)cc1 (stereo not drawn),?,-6%[10.9 µM],?,4µM*
CC1CCN(C(=O)c2cc(-c3ccc(Cl)cc3)on2)CC1,8%,4%[10.9 µM],?,0%
Clc1ccccc1-c1nc(-c2cccnc2)no1,10µM*,-71%,2%,13µM*
CCOC(=O)c1sc(NC(=O)c2ccc(C)o2)nc1C,7.9µM*,-86%,?,7.9µM*
CCOc1ccc(NC(=O)CSc2oc(-c3cccs3)nc2S(=O)(=O)c2ccc(Cl)cc2)cc1,-23%,-27%[10.9 µM],?,13µM*
Nc1ncnc2nc[nH]c12.Nc1ncnc2nc[nH]c12.[Cl][Pt]([Cl])([Cl])[Cl],.,.,1%[11.4 µM],.
COC(=O)c1c(-c2cccs2)csc1NC(=O)c1cc(OC)c(OC)c(OC)c1,-9%,7%[10.9 µM],?,-27%
COC1=CC(=O)C=C(OC)C1=O,?,-39%,.,16µM*
Cc1ccc(C(=O)[C@@H]2[C@@H]3[C@@H](C(=O)[C@@H]4OC[C@H]3O4)[C@@H]3C=Cc4ccccc4N23)cc1,.,.,3%[11.4 µM],.
CCOc1ccc(NS(=O)(=O)c2ccc(C)c(C(=O)O)c2)cc1,-7%,.,.,-3%
Clc1ccc(-n2nnnc2Sc2ncnc3sccc23)cc1,?,-39%,?,20µM*
CC1=CC(C)(C)Nc2ccc(OC(=O)CN3C(=O)CCC3=O)cc21,?,.,.,16µM*
SMILES,p53ts 32C kill,Peg3 imprint,IkB signaling,p53ts 39C tox
C[C@@H](COc1ccc(/C=C\c2ccccc2)cc1)[N+](C)(C)C,32%,.,-23%,-11%
COCCCNC(=O)C(C)n1c2ccccc2c2cnn(C)c(=O)c21 (stereo not drawn),9%,-2%[10.9 µM],0%,-17%
COC(=O)C1C(=O)c2c([nH]c(C(=O)OCC3CCCO3)c2C)CC1C (stereo not drawn),13µM*,-18%,-3%,?
COc1cccc(NC(=O)Nc2cc(-c3cn4cccnc4n3)ccc2C)c1,?,-3%[10.9 µM],-2%,-21%
COc1ccc(C(O)C(CN2CCOCC2)c2ccccc2)cc1F (stereo not drawn),-6%,-5%,-1%,-4%
COc1ccc(NC(=O)Cn2c(=O)n(-c3ccccc3)c(=O)c3ccc(C(=O)NCc4ccc5c(c4)OCO5)cc32)cc1,?,-4%[10.9 µM],6%,27%
